# Experimental data from PMC7862700, “An all-to-all approach to the identification of sequence-specific readers for epigenetic DNA modifications on cytosine”.
# Target: T1, EHF (Homo sapiens, UniProt Q9NZC4 1-300)
# T1 sequence: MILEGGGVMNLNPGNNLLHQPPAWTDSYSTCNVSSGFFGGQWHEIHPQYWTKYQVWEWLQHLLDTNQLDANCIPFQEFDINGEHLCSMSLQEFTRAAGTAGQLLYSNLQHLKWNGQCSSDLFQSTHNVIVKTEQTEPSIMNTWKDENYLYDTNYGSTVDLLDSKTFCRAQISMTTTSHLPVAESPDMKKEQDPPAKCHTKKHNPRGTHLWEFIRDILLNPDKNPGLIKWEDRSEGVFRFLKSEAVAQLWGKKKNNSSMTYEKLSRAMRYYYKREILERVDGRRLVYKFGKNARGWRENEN
# Assay: DAPPL (digital affinity profiling via proximity ligation, sequencing); 10 mM Tris-HCl pH 7.5, 50 mM NaCl, 1 mM DTT, 4% glycerol, room temperature, 30 min; GST-TFs on glutathione beads, 16-mer random dsDNA library, 0.1% formaldehyde crosslink after washing; high values mean tight binding
# Conditions: protein: recombinant; tags: N-terminal GST; dsDNA, one strand shown
# Method in brief: (§1)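 Yeast served to express human transcription factors as GST fusions, which were then captured on glutathione beads and labelled with DNA barcodes. Pooled with a tag-only sample, they were incubated with 200 nmole of a 16-mer random double-stranded DNA library for 30 min at room temperature in Tris/NaCl/DTT/glycerol buffer, washed, crosslinked with 0.1% formaldehyde, ligated by proximity, amplified by PCR and sequenced. Dividing each hexamer's read frequency for a factor by its frequency for the tag-only sample gives the binding signal.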
row,Sequence,binding signal
1,AGCGAA,"1.06 fold enrichment (6-mer frequency, TF over GST control)"
2,GCGAAG,"1 fold enrichment (6-mer frequency, TF over GST control)"
3,CTAGAC,"1.01 fold enrichment (6-mer frequency, TF over GST control)"

# Target: SPIB (Homo sapiens, UniProt Q01892 1-262)
# Sequence (Q01892 whole entry): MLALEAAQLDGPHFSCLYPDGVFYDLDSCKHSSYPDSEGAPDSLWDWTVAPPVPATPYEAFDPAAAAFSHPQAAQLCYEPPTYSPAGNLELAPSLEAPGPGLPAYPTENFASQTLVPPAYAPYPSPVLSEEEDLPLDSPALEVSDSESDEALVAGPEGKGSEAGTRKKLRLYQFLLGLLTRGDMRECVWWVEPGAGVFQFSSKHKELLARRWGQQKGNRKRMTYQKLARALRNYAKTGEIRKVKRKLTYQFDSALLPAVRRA
# Assay: as above
# Conditions: protein: recombinant; tags: N-terminal GST; dsDNA, one strand shown
# Method in brief: as §1
row,Sequence,binding signal
1,GAATCA,"1.03 fold enrichment (6-mer frequency, TF over GST control)"
2,TTCGTG,"1.04 fold enrichment (6-mer frequency, TF over GST control)"
3,TGCGAG,"1.03 fold enrichment (6-mer frequency, TF over GST control)"

# Target: T2, ELK3 (Homo sapiens, UniProt P41970 1-407)
# T2 sequence: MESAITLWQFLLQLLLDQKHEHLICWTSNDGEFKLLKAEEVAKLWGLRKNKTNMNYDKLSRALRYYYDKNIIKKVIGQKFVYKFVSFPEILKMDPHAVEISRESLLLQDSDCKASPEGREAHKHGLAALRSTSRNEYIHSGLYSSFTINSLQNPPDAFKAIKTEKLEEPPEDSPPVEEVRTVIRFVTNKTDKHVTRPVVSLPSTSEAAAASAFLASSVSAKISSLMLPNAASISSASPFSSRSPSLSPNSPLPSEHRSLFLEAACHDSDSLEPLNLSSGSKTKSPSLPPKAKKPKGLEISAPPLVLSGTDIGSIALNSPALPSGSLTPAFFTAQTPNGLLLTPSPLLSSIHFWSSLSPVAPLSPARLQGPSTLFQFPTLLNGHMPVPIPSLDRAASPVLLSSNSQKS
# Assay: as above
# Conditions: protein: recombinant; tags: N-terminal GST; dsDNA, one strand shown
# Method in brief: as §1
row,Sequence,binding signal
1,GGAAAG,"1 fold enrichment (6-mer frequency, TF over GST control)"
2,GTGGAT,"1.04 fold enrichment (6-mer frequency, TF over GST control)"
3,CAAAGA,"1.03 fold enrichment (6-mer frequency, TF over GST control)"
4,GATAAG,"1.02 fold enrichment (6-mer frequency, TF over GST control)"

# Target: HSF1 (Homo sapiens, UniProt Q00613 1-529)
# Sequence (Q00613 whole entry): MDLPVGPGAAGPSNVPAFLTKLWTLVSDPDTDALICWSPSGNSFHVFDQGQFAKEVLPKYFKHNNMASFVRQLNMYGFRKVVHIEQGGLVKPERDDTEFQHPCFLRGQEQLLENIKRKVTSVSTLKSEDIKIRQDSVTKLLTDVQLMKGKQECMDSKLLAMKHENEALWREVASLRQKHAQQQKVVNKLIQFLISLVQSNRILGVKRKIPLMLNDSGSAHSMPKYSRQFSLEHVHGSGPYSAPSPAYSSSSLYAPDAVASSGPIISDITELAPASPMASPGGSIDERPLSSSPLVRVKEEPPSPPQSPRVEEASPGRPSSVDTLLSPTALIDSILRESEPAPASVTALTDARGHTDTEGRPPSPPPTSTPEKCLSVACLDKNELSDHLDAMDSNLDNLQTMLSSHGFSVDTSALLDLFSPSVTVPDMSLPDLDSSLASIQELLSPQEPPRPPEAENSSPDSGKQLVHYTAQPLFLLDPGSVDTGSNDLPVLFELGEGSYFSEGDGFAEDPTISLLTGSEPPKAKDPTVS
# Assay: as above
# Conditions: protein: recombinant; tags: N-terminal GST; chain copies: 3; dsDNA, one strand shown
# Method in brief: as §1
row,Sequence,binding signal
1,GAAGAT,"1.24 fold enrichment (6-mer frequency, TF over GST control)"
2,GAATCA,"1.06 fold enrichment (6-mer frequency, TF over GST control)"
3,AGGATC,"1.08 fold enrichment (6-mer frequency, TF over GST control)"
4,CGAGAA,"3.31 fold enrichment (6-mer frequency, TF over GST control)"
5,TTCGTG,"1.1 fold enrichment (6-mer frequency, TF over GST control)"
6,GGATTC,"1.13 fold enrichment (6-mer frequency, TF over GST control)"
7,GGAAAG,"1.29 fold enrichment (6-mer frequency, TF over GST control)"
8,CAGATA,"1.12 fold enrichment (6-mer frequency, TF over GST control)"
9,GATTAG,"2.22 fold enrichment (6-mer frequency, TF over GST control)"
10,AGCGAA,"1.02 fold enrichment (6-mer frequency, TF over GST control)"
11,TAGAGA,"1.3 fold enrichment (6-mer frequency, TF over GST control)"
12,AGGGAT,"1.1 fold enrichment (6-mer frequency, TF over GST control)"
13,TCGAGA,"2.36 fold enrichment (6-mer frequency, TF over GST control)"
14,GCGAAG,"1.15 fold enrichment (6-mer frequency, TF over GST control)"
15,CTAGAC,"1.59 fold enrichment (6-mer frequency, TF over GST control)"
16,GAAAGT,"1.26 fold enrichment (6-mer frequency, TF over GST control)"
17,GTGGAT,"1.01 fold enrichment (6-mer frequency, TF over GST control)"

row,Sequence,binding signal
1,TTAGTC,"1.17 fold enrichment (6-mer frequency, TF over GST control)"
2,GGAATA,"1.44 fold enrichment (6-mer frequency, TF over GST control)"
3,GCGAAC,"1.03 fold enrichment (6-mer frequency, TF over GST control)"
4,CAAAGA,"1.1 fold enrichment (6-mer frequency, TF over GST control)"
5,AGAGAT,"1.16 fold enrichment (6-mer frequency, TF over GST control)"
6,GGATTA,"3.05 fold enrichment (6-mer frequency, TF over GST control)"
7,CCAAGA,"1.03 fold enrichment (6-mer frequency, TF over GST control)"
8,CAGAAC,"1.62 fold enrichment (6-mer frequency, TF over GST control)"
9,CCAGAT,"1.61 fold enrichment (6-mer frequency, TF over GST control)"
10,AGGATT,"1.78 fold enrichment (6-mer frequency, TF over GST control)"
11,TCAAGA,"1.12 fold enrichment (6-mer frequency, TF over GST control)"
12,GACTAA,"1.13 fold enrichment (6-mer frequency, TF over GST control)"
13,GATAAG,"1.29 fold enrichment (6-mer frequency, TF over GST control)"
14,TTCGGG,"1.58 fold enrichment (6-mer frequency, TF over GST control)"
15,TGCGAG,"1.15 fold enrichment (6-mer frequency, TF over GST control)"
16,AGAAAG,"1.87 fold enrichment (6-mer frequency, TF over GST control)"
17,CAGAAA,"1.99 fold enrichment (6-mer frequency, TF over GST control)"

# Target: T3, SPIC (Homo sapiens, UniProt Q8N5J4 1-248)
# T3 sequence: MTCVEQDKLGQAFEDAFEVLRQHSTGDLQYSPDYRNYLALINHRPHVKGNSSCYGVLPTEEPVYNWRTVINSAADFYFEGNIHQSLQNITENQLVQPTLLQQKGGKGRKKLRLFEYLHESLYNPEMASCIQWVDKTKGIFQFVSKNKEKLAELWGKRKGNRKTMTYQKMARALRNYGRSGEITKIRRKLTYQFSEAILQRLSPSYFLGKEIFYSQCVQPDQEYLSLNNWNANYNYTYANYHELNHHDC
# Assay: as above
# Conditions: protein: recombinant; tags: N-terminal GST; dsDNA, one strand shown
# Method in brief: as §1
row,Sequence,binding signal
1,CTGGGG,"1 fold enrichment (6-mer frequency, TF over GST control)"
2,ACGCCA,"1 fold enrichment (6-mer frequency, TF over GST control)"
3,TCAGAC,"1.11 fold enrichment (6-mer frequency, TF over GST control)"
4,AGCAGA,"1.04 fold enrichment (6-mer frequency, TF over GST control)"
5,GGCACC,"1.03 fold enrichment (6-mer frequency, TF over GST control)"

# Target: CRX (Homo sapiens, UniProt O43186 1-299)
# Sequence (O43186 whole entry): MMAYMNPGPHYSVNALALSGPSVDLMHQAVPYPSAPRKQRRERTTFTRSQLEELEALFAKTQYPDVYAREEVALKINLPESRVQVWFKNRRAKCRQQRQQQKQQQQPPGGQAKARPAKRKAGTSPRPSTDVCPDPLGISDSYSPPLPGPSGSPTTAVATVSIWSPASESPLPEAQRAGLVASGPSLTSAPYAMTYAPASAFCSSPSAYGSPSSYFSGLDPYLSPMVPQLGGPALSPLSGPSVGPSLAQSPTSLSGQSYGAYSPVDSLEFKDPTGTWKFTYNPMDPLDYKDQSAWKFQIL
# Assay: as above
# Conditions: protein: recombinant; tags: N-terminal GST; dsDNA, one strand shown
# Method in brief: as §1
row,Sequence,binding signal
1,GAAGAT,"1.12 fold enrichment (6-mer frequency, TF over GST control)"
2,GAATCA,"1.04 fold enrichment (6-mer frequency, TF over GST control)"
3,AGGATC,"1.2 fold enrichment (6-mer frequency, TF over GST control)"
4,CGAGAA,"1.27 fold enrichment (6-mer frequency, TF over GST control)"
5,GGATTC,"1.15 fold enrichment (6-mer frequency, TF over GST control)"
6,CAGATA,"1.17 fold enrichment (6-mer frequency, TF over GST control)"
7,GATTAG,"3.62 fold enrichment (6-mer frequency, TF over GST control)"
8,TAGAGA,"1.15 fold enrichment (6-mer frequency, TF over GST control)"
9,AGGGAT,"1.49 fold enrichment (6-mer frequency, TF over GST control)"
10,TCGAGA,"1.01 fold enrichment (6-mer frequency, TF over GST control)"
11,CTAGAC,"1 fold enrichment (6-mer frequency, TF over GST control)"
12,GTGGAT,"1.25 fold enrichment (6-mer frequency, TF over GST control)"
13,TTAGTC,"1.57 fold enrichment (6-mer frequency, TF over GST control)"
14,GGAATA,"1.02 fold enrichment (6-mer frequency, TF over GST control)"
15,CAAAGA,"1.05 fold enrichment (6-mer frequency, TF over GST control)"
16,AGAGAT,"1.38 fold enrichment (6-mer frequency, TF over GST control)"
17,GGATTA,"5.42 fold enrichment (6-mer frequency, TF over GST control)"
18,CCAGAT,"1.34 fold enrichment (6-mer frequency, TF over GST control)"
19,AGGATT,"2.82 fold enrichment (6-mer frequency, TF over GST control)"
20,TCAAGA,"1.03 fold enrichment (6-mer frequency, TF over GST control)"
21,GACTAA,"1.44 fold enrichment (6-mer frequency, TF over GST control)"
22,GATAAG,"1.77 fold enrichment (6-mer frequency, TF over GST control)"
23,TTCGGG,"1 fold enrichment (6-mer frequency, TF over GST control)"
24,AGAAAG,"1.01 fold enrichment (6-mer frequency, TF over GST control)"
25,CAGAAA,"1.07 fold enrichment (6-mer frequency, TF over GST control)"

# Target: T4, ERF (Homo sapiens, UniProt P50548 1-548)
# T4 sequence: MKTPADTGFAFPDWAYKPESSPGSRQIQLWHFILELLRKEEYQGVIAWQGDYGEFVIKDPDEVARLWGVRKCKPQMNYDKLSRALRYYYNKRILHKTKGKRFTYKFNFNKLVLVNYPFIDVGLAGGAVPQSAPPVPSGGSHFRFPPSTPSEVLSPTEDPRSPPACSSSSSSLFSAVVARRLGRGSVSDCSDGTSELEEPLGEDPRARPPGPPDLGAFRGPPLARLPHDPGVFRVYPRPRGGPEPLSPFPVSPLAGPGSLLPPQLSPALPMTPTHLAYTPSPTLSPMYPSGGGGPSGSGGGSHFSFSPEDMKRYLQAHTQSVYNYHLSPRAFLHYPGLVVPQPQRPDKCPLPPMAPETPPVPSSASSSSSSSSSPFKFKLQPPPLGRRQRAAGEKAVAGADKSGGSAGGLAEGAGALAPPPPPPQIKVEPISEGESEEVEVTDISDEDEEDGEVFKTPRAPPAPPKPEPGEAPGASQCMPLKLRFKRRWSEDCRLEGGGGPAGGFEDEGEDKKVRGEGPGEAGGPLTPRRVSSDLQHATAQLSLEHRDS
# Assay: as above
# Conditions: protein: recombinant; tags: N-terminal GST; dsDNA, one strand shown
# Method in brief: as §1
row,Sequence,binding signal
1,GGAATA,"1.02 fold enrichment (6-mer frequency, TF over GST control)"
2,GCGAAC,"1.05 fold enrichment (6-mer frequency, TF over GST control)"
3,CCAAGA,"1.01 fold enrichment (6-mer frequency, TF over GST control)"

# Target: T5, SPDEF (Homo sapiens, UniProt O95238 1-335)
# T5 sequence: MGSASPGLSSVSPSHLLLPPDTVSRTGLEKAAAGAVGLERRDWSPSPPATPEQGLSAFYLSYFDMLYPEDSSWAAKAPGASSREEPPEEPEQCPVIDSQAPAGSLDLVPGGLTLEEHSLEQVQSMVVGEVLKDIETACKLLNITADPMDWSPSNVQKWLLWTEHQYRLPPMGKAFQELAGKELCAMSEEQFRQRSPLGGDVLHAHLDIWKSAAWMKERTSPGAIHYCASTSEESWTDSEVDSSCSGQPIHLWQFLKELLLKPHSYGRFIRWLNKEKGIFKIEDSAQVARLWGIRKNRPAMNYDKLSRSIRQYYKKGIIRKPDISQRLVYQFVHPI
# Assay: as above
# Conditions: protein: recombinant; tags: N-terminal GST; dsDNA, one strand shown
# Method in brief: as §1
row,Sequence,binding signal
1,AGGATC,"1.2 fold enrichment (6-mer frequency, TF over GST control)"
2,GGATTC,"1.07 fold enrichment (6-mer frequency, TF over GST control)"
3,GGATTA,"1.02 fold enrichment (6-mer frequency, TF over GST control)"
4,AGGATT,"1.04 fold enrichment (6-mer frequency, TF over GST control)"

# Target: T6, ETV7 (Homo sapiens, UniProt Q9Y603 1-341)
# T6 sequence: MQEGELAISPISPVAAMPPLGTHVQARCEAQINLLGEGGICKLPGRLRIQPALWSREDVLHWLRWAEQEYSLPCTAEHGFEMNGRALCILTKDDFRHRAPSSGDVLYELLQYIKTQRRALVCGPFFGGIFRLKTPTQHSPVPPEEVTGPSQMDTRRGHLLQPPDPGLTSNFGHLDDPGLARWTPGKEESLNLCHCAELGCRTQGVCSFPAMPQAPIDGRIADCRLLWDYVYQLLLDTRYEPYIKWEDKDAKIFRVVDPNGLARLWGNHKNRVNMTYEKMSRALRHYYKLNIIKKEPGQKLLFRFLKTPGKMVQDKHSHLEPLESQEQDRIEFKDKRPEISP
# Assay: as above
# Conditions: protein: recombinant; tags: N-terminal GST; dsDNA, one strand shown
# Method in brief: as §1
row,Sequence,binding signal
1,GAAGAT,"1 fold enrichment (6-mer frequency, TF over GST control)"
2,CGAGAA,"1.01 fold enrichment (6-mer frequency, TF over GST control)"
3,GGAAAG,"1.06 fold enrichment (6-mer frequency, TF over GST control)"
4,GAAAGT,"1 fold enrichment (6-mer frequency, TF over GST control)"
5,GCGAAC,"1.04 fold enrichment (6-mer frequency, TF over GST control)"
6,CAGAAC,"1.03 fold enrichment (6-mer frequency, TF over GST control)"
7,CAGAAA,"1.02 fold enrichment (6-mer frequency, TF over GST control)"
